Screening results from PubChem BioAssay.
ALDH1A1 inh – blocks purified human ALDH1A1 activity; P00352; Purified ALDH1A1, NADH fluorescence, propionaldehyde substrate; Potency, µM (titrated, usually from 75.3 µM), inactives show top-dose activity, negative = inhibition, actives largely listed as inhibitors; actives 7.3% (n = 220,000); AID 1030; active means well fitted inhibition curve with a large enough effect, not every such curve was filed as active; inconclusive means small, poorly fitted or top-dose-only effect, or another doubt; inactive means no such curve, though single readings can be large or run the other way;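 further: plate controls were no enzyme wells and a reference inhibitor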
Tau fluor cs – counter-screen for tau fibril formation inhibitors; tau K18 P301L Alexa594 fluorescence, heparin fibrillization; Potency, µM (highest dose often 57.7 µM), for the others: top-dose activity change, negative = decrease; actives 0.93% (n = 280,000); further: nearly all actives have a fitted effect of over 55% in size
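Human tau K18 P301L (15 uM unlabeled, 0.24 uM Alexa 594-labeled) in 100 mM sodium acetate pH 7 with 20 uM heparin, 6 hr at 37 C. ThT 30 uM added, 1 hr ambient; Alexa 594 FP and total fluorescence read at 555/632 nm.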
Tau fibril ThT – inhibitors of human tau fibril formation, thioflavin T binding; P10636; recombinant tau K18 P301L (four-repeat tau fragment), heparin-induced fibrillization, ThT fluorescence; Potency, µM (doses to about 57.4 µM), for the others: top-dose activity, negative = inhibition, actives largely listed as inhibitors; actives 2.1% (n = 270,000); AID 1460; further: nearly all actives have a fitted effect of over 55% in size
Target sequence (P10636 561-689 P618L limits assumed): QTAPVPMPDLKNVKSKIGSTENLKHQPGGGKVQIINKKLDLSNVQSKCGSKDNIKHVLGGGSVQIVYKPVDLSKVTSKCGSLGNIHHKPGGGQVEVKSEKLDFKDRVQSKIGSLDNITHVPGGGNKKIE
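Aggregation was driven by heparin (20 uM final) acting on recombinant tau […] bearing P301L in 100 mM sodium acetate pH 7; fibrils were detected with Thioflavin T.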
NPSR antag – blocks cAMP signaling of the human neuropeptide S receptor; Potency, µM (top dose mostly 38.3 µM), inactives show top-dose activity change, negative = inhibition, actives largely listed as inhibitors; actives 1% (n = 220,000); CHO-NPSR cells, cAMP TR-FRET, antagonist mode; Q6W5P4; further: nearly all actives have a fitted effect of over 50% in size
Target sequence (Q6W5P4 whole entry, looked up): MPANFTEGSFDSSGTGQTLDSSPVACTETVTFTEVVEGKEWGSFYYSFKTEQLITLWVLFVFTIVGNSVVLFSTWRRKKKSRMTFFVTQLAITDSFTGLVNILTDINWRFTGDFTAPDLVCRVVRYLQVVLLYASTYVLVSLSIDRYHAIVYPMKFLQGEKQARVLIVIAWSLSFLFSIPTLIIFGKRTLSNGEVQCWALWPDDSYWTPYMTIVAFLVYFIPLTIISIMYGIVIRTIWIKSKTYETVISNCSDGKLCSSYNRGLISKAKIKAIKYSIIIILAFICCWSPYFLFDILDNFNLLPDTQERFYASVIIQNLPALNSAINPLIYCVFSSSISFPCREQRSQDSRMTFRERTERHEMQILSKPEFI
HPGD inh – blocks human HPGD enzyme activity; purified HPGD, NADH fluorescence kinetic, PGE2 substrate; actives 4.3% (n = 150,000); P15428; AID 894; Potency, µM, without a hit: at the highest dose activity change, negative = inhibition, actives largely listed as inhibitors; active means well fitted inhibition curve with a large enough effect, not every such curve was filed as active; inconclusive means small, poorly fitted or top-dose-only effect, or another doubt; inactive means no such curve, though single readings can be large or run the other way
Target sequence (P15428 whole entry, looked up): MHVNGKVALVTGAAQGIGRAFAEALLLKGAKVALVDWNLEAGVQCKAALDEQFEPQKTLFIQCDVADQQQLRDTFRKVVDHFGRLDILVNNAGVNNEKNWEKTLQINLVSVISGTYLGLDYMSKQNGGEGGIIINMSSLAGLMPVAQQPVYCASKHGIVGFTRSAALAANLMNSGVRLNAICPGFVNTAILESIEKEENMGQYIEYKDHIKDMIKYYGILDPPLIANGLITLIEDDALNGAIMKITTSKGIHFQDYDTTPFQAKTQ
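20 nM HPGD preincubated 15 min at room temperature with compound in 50 mM Tris-HCl pH 8, 0.01% Tween 20. Started with 1 mM NAD+ and 30 uM prostaglandin E2; NADH fluorescence (360/450 nm) read 5 times over 30-s intervals, last minus first.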
Tau FP inhib – tau fibrillization inhibition (FP); P10636; K18 P301L tau heparin fibrillization, Alexa594 FP, 6 h; Potency, µM (series often up to 57.7 µM), inactives show at the highest dose activity, negative = inhibition, usual class: inhibitors; actives 0.39% (n = 280,000); further: nearly all actives have a fitted effect of over 55% in size
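Quantitative HTS format: compounds meet 15 uM recombinant K18 P301L tau and Alexa 594-tau tracer in 100 mM sodium acetate pH 7; 20 uM heparin triggers fibrillization at 37 C over 6 hr; FP gives the signal.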
An asterisk follows results filed as active; ? = inconclusive; nt = no result shown; [ ] = dose if it differs, or a comment. A selection: hits, their analogues and other compounds. The true share with any hit is near 9.5%. Unless noted, the call rests on the fitted dose curve; in most records, active means well fitted curve in the direction sought with a large enough effect; inconclusive means small, poorly fitted or top-dose-only effect, or another doubt; inactive means no such curve, though single readings can be large; an effect the other way counts as inactive or inconclusive. Unless noted, on the % scale 0 is the no-effect control and ±100 the full control effect; potency means the concentration at half of the fitted maximal effect.

SMILES | ALDH1A1 inh | Tau fluor cs | Tau fibril ThT | NPSR antag | HPGD inh | Tau FP inhib
O=C(NC1CCCCCC1)C(=S)N1CCOCC1 | 10µM* | -0.6% | ? | 4.2% | nt | -21.0%
CC(C)Cn1c(N)c(C(=O)CCl)c(=O)n(C)c1=O | 8.91µM* | 2.0% | 2.0% | 21.7% | -2.7% | 4.5%
CC(C)Oc1ccc(CNC(=O)Cn2nc(N3CCN(c4ccccc4)CC3)ccc2=O)cc1 | nt | -10.9% | ? | nt | nt | 8.8%
CC(C)Oc1ccc(C(=O)NCc2ccco2)cc1 | -8.2% | -2.3% | -8.5% | -3.1%[46.1 µM] | 17.8µM* | -4.0%
N#C/C(=C\c1cc([N+](=O)[O-])c(N2CCOCC2)cc1N1CCOCC1)c1nc2ccccc2[nH]1 | -13.6% | ? | 15.8µM* | -11.1%[46.1 µM] | 14.1µM* | 2.1%
Nc1nnc(-c2ccc(F)cc2)s1 | -9.1% | -2.6% | -9.3% | -9.1%[46.1 µM] | -17.0% | -2.0%
COc1ccc(-c2[nH]ncc2C(=O)NCc2cccc(Cl)c2)cc1 | nt | -15.1% | -5.5% | nt | nt | -11.1%
Cc1cc(OCC(=O)c2ccc(Br)cc2)ccc1N1C(=O)CCC1=O | ? | -3.0% | -3.7% | -11.1%[46.1 µM] | 14.1µM* | 7.7%
CCc1[nH]nc2c1C1(C(=O)N(Cc3ccccc3)c3ccccc31)C(C#N)=C(N)O2 (stereo not given) | 7.94µM* | -9.7% | -3.2% | -9.2%[46.1 µM] | -15.4% | -6.4%
O=C(/C(N=Nc1cccc(C(F)(F)F)c1)=C(/O)c1cccs1)C(F)(F)F | 0.1% | ? | ? | ? | nt | -10.1%
CCOC(=O)N1CCC(NC(=O)c2ccc3c(c2)N(Cc2cccc(C)c2)C(=O)c2ccccc2S3(=O)=O)CC1 | nt | -21.5% | -7.5% | nt | nt | -1.3%
c1ccc(CCNc2nc(-c3ccccn3)cs2)cc1 | 31.6µM* | -24.7% | ? | -15.9% | nt | 6.0%
CCOC(=O)N1CCN(C(=O)COc2ccc(Cl)cc2)CC1 | 2.5% | 2.4% | -3.5% | 2.1%[46.1 µM] | 6.3% | -2.8%
N#C/C(=C\c1ccc(N2CCOCC2)o1)c1ccccc1 | 11.2µM* | ? | 14.1µM* | ? | ? | ?
Cc1ccccc1Cn1c(C)c(CNCc2ccccc2)c(C(=O)O)c1C | nt | -0.2% | -1.6% | nt | nt | -6.1%
O=[N+]([O-])c1ccc(CN2CCSCC2)cc1 | -12.9% | 3.0% | -1.3% | 6.3% | nt | 5.4%
COCCCn1c(-c2ccc(S(=O)(=O)N3CCOCC3)cc2)csc1=Nc1ccccc1 | 14.1µM* | -27.3% | ? | ? | ? | 13.1%
CC1(C)CC(=O)C2=C(C1)OC(N)=C(C#N)C2c1ccccc1 (stereo not given) | 14.1µM* | -2.8% | 3.6% | 0.7%[46.1 µM] | -17.4% | -2.1%
O=C(NCc1cccnc1)C(=O)C1C(=O)Nc2ccccc21 (stereo not given) | ? | 8.0% | 7.3% | -11.5% | nt | -3.7%
O=C1CSC(c2ccc(Cl)cc2)N1C1CCCCC1 (stereo not given) | -12.2% | -5.7% | -3.1% | ? | -1.1% | 2.4%
CC(=O)N[C@@H](CSC(=O)[C@]1([C@@H](O)C(C)C)NC(=O)[C@H](C)[C@@H]1O)C(=O)O | 11.3%[13.5 µM] | -9.7%[11.6 µM] | -16.0%[11.5 µM] | nt | -7.2% | 0.1%[11.6 µM]
Cc1ccc(CCNC(=O)C2CCC(CNc3c(N4CCCC4)c(=O)c3=O)CC2)cc1 (stereo not given) | -7.6% | -5.5% | -9.9% | -15.5%[46.1 µM] | 25.1µM* | 4.8%
COc1ccc(OC)c(/C=C2\SC(=S)N(C(C(=O)O)c3ccccc3)C2=O)c1 (stereo not given) | nt | -15.4% | 15.8µM* | 35.3% | nt | -11.5%
CCc1ccc(-n2c(CSc3nnnn3-c3ccccc3)nc3ccccc3c2=O)cc1 | 1.41µM* | -3.5% | 3.6% | -7.8%[46.1 µM] | -10.9% | ?
C[N+](C)(C)c1ccc(/C=N/Nc2nc(Cl)c(C#N)c(Cl)c2Cl)cc1 | 15.8µM* | ? | ? | ? | -23.8% | 0.0%
SMILES | ALDH1A1 inh | Tau fluor cs | Tau fibril ThT | NPSR antag | HPGD inh | Tau FP inhib
CCCC(=O)NCCc1ccc(S(N)(=O)=O)cc1 | 4.47µM* | -1.9% | -1.0% | -3.1%[46.1 µM] | -11.8% | -1.2%
Cc1cc(OCC(=O)Nc2ccncc2)ccc1[N+](=O)[O-] | 10µM* | -9.5% | -13.4% | 13.5% | nt | -8.0%
COc1ccc(N2CC3=C(C2=O)C(c2ccc(O)c(OC)c2)NC(=O)N3C)cc1 (stereo not given) | nt | -10.5% | -6.5% | nt | nt | -8.6%
O=C(NC(Nc1ncc(S(=O)(=O)c2ccc([N+](=O)[O-])cc2)s1)(C(F)(F)F)C(F)(F)F)c1ccc(Cl)cc1 | 3.8% | ? | ? | 12.6µM* | -4.3% | ?
CCOC(=O)c1c(-c2ccc(C)o2)csc1NC(=O)CSc1nncs1 | 11.2µM* | -12.5% | ? | ? | 20µM* | -2.8%
COc1ccc(-c2csc3ncnc(Nc4ccccc4)c23)cc1 | nt | -22.6% | ? | nt | nt | ?
Cc1ccc(CNC(=O)C2CCN(S(=O)(=O)N3CCCCC3)CC2)cc1 | ? | -8.4% | -3.3% | 6.9% | nt | -4.1%
C[C@@H]1CC2(OC[C@]3(C)O[C@H]23)O[C@H]2C[C@@]3(C)[C@@H]4CC[C@H]5C(C)(C)C(O[C@@H]6OC[C@@H](O)[C@H](O)[C@H]6O)CC[C@@]56C[C@@]46CC[C@]3(C)[C@@H]12 (stereo not given in full) | -7.3% | nt | nt | nt | 0.7% | nt
Cc1cc(NS(=O)(=O)c2ccc(NC(=S)NC(=O)c3ccccc3)cc2)no1 | ? | -2.7% | 3.9% | -16.2%[46.1 µM] | -10.9% | -14.9%
CC(C)c1ccc(C2CC(=O)N3CN(C)CSC3=C2C#N)cc1 (stereo not given) | 3.55µM* | -20.5% | 28.2µM* | -26.8%[46.1 µM] | 14.1µM* | -16.8%
O=c1c2[nH]c3ccccc3c2nc(SCc2cccc(F)c2)n1-c1ccccc1 | nt | -15.9% | 0.2% | nt | nt | -12.6%
COc1ccc(-c2n[nH]c(=S)n2/N=C/c2cccn2C)cc1 | nt | -18.1% | -13.8% | 26.0% | nt | 2.6%
CCOC(=O)CCN1C(=O)[C@H]2[C@H]3[C@H](O)[C@H](O)C/C(=N/NC(=O)OCc4ccc(OC)cc4)[C@H]3CC[C@@H]2C1=O | -4.8%[13.5 µM] | -0.5%[11.6 µM] | -3.5%[11.5 µM] | nt | nt | 4.9%[11.6 µM]
O=c1c(O)c(-c2ccc(O)c(O)c2)oc2ccccc12 | -15.0% | ? | 14.1µM* | nt | -16.4% | 10.4%
COc1ccc(/C=N/NS(=O)(=O)c2ccccc2)cc1OS(=O)(=O)c1ccc(C)cc1 | 7.08µM* | ? | 3.9% | -29.3%[46.1 µM] | -4.1% | ?
CC1(C)CC(=O)C2=C(C1)OC(c1cccs1)C(C#N)=C2N (stereo not given) | 11.2µM* | 4.6% | 0.0% | -1.1%[46.1 µM] | -15.6% | 2.7%
